HepG2 viability = counter-screen for TGF-b inhibitors: cytotoxicity in HepG2 cells | HepG2 CAGA-GFP viability, ATP luminescence, 18 h | Potency, µM (titrated, usually from 46.1 µM), for the others: at the top dose activity change, negative = cytotoxicity, most hits filed as cytotoxic | 410,000 compounds, 0.76% hits; note: potency is the fitted concentration of half-maximal effect
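HepG2 CAGA-GFP cells (1000/well, DMEM with 1% FBS) received compound, then TGF-beta at 500 pg/mL final, and were incubated 18 hours at 37 degrees C. Viability was read by CellTiter-Glo luminescence. Media-only wells were set as complete cell-killing and DMSO as no toxicity.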
ASM inhibitor = blocks human secretory acid sphingomyelinase; P17405; placental ASM, HMU-PC fluorogenic substrate, 60 min; Potency, µM (series often up to 57.5 µM), for the others: top-dose activity change, negative = inhibition, hits mostly inhibitors; 340,000 compounds, 0.006% hits; note: potency is the fitted concentration of half-maximal effect
Target sequence (P17405 47-631 limits assumed): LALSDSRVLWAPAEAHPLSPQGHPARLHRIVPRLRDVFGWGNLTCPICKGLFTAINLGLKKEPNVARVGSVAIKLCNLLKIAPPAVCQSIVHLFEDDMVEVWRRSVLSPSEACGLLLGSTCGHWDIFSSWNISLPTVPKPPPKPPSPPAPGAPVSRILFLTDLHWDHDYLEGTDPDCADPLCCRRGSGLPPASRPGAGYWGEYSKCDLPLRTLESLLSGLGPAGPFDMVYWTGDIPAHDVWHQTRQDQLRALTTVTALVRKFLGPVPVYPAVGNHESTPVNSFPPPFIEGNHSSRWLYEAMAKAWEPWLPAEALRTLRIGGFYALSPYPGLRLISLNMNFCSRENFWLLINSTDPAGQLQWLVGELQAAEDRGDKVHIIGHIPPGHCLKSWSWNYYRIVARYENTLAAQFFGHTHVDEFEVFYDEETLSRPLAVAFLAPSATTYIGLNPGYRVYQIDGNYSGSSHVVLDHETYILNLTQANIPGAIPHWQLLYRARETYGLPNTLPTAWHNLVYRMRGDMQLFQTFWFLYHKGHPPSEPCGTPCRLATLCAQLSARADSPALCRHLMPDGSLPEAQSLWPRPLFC
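Human placenta-derived ASM enzyme was preincubated with compound for 10 minutes at room temperature, then given fluorogenic substrate HMU-PC0 (9 uM final) for 60 minutes at 37 °C; a pH 10 stop preceded fluorescence reading at Ex 386/Em 447 nm.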
DT40 TDP1 CPT = growth inhibition of DT40 Tdp1-/-;hTDP1 cells with camptothecin (screen for TDP1 inhibitors). chicken DT40 Tdp1-/-;hTDP1 cells + 20 nM CPT, ATP luminescence, 48 h. Potency, µM (top dose mostly 46.2 µM), inactives show top-dose activity change, negative = growth inhibition, most hits filed as inhibitors. 420,000 compounds, 12% hits. AID 686979; note: potency is the fitted concentration of half-maximal effect; % is set by controls: 0 for no effect and ±100 for the full control effect; nearly all actives have a fitted effect of over 55% in size
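Cell growth measured by CellTiter-Glo luminescence after a minimum 48 h, 37 C compound exposure with 20 nM CPT in Tdp1-knockout DT40 cells stably expressing hTDP1, seeded 400/well; qHTS titration format.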
DT40 TDP1 no CPT = qHTS for Inhibitors of human tyrosyl-DNA phosphodiesterase 1 (TDP1): qHTS in cells in absence of CPT. DT40 Tdp1-/- hTDP1 cells, no CPT, ATP luminescence, 48 h. Potency, µM (series often up to 46.2 µM), for inactives: top-dose activity change, negative = growth inhibition, most hits filed as inhibitors. 420,000 compounds, 15% hits; note: potency is the fitted concentration of half-maximal effect; % is set by controls: 0 for no effect and ±100 for the full control effect; nearly all actives have a fitted effect of over 55% in size
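A cellular qHTS used chicken DT40 cells lacking endogenous Tdp1 but carrying stably transfected human TDP1. Compounds were applied without camptothecin, and cell growth kinetics were judged by ATP-dependent luminescence after ≥48 hr.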
IL1B secr inh = inhibitors of inflammasome signaling (IL-1 beta secretion) | THP-1 LPS/ATP IL-1B secretion, AlphaLISA, 16 h; hits give low values | activity change, % at 57.5 µM | 360,000 compounds, 4.7% hits; in the data active = activity change below about -50%; inconclusive = mostly about -30% to -49%; note: % is set by controls: 0 for no effect and ±100 for the full control effect
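Secreted IL-1B measured by AlphaLISA bead assay after 16 h compound exposure of THP-1 cells; compounds (final up to 57.5 uM) added 1 h before LPS (250 ng/mL) and ATP (1.25 mM) stimulation; lower signal means less secretion.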
TGFb SMAD3 inh = inhibitors of TGF-b signaling | 410,000 compounds, 1.2% hits | AID 588855 | Potency, µM (doses to about 46.1 µM), without a hit: top-dose activity, negative = inhibition, hits mostly inhibitors | HepG2 CAGA-GFP TGF-b/SMAD3 reporter, GFP fluorescence, 18 h; TGF-beta stimulated, 500 pg/mL final; note: potency is the fitted concentration of half-maximal effect; % is set by controls: 0 for no effect and ±100 for the full control effect; nearly all actives have a fitted effect of over 65% in size
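Inhibition of TGF-beta-driven CAGA-GFP reporter expression in HEPG2 cells is measured by cellular GFP fluorescence after 18 h stimulation with 500 pg/mL recombinant TGF-beta in 1% FBS medium at 37 degrees C.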
Starred values were filed as active, the others as inactive; ? = inconclusive; . = no result given. The list is not random: actives were taken first. Their share in the collection is about 19%. Unless noted, calls come from the whole dose curve; as a rule, active = well fitted curve in the direction sought with a large enough effect; inconclusive = small, poorly fitted or top-dose-only effect, or another doubt; inactive = no such curve, though single readings can be large; an effect the other way counts as inactive or inconclusive.

SMILES	HepG2 viability	ASM inhibitor	DT40 TDP1 CPT	DT40 TDP1 no CPT	IL1B secr inh	TGFb SMAD3 inh
CN1CCN(C(=O)C(=O)c2cn(CC(=O)N3CCCCCC3)c3ccccc23)CC1	-1.1%	.	-2.1%	-14.3%	-8.1	1.4%
Cc1cc(C)c(S(=O)(=O)N2CC=C(c3ccccc3)CC2)c(C)c1	-19.6%	-2.2%	?	-12.5%	-5.3	0.0%
CCCOc1cccc(C(=O)Nc2ccc(-c3nc4ccccc4o3)cc2)c1	-3.9%	.	?	13µM*	.	-4.4%
COc1cccc(NC(=O)C2CC(=O)n3cnnc3S2)c1 (stereo not given)	7.1%	0.2%	2.91µM*	5.17µM*	3.6	-4.8%
Cc1ccc(NC(=O)c2sc3nc(CCl)[nH]c(=O)c3c2C)c(C)c1	-1.2%	2.6%	14.6µM*	14.6µM*	-86.8*	0.0%
NC(=O)c1cc(-c2ccccc2)nc(N2CCCCCC2)n1	-46.7%	8.7%	?	?	-16.5	?
Cc1nc2ccccc2n1CC(=O)NCc1ccccc1	-3.7%	0.4%	9.2µM*	11.6µM*	2.5	-3.2%
COCc1nn2cc(-c3ccc(C)cc3)nc2s1	-27.7%	.	-23.6%	?	.	?
CCc1c(C)nc(Nc2nc(C)c3cc(OC)ccc3n2)[nH]c1=O	-6.0%	-3.7%	?	20.6µM*	?	-14.8%
CC(=O)Nc1ccc(Nc2ccccc2)cc1	3.8%	-1.7%	?	1.1%	0.9	-4.4%
CCc1ccc(NC(=O)CN2CCCN(Cc3cccc(Cl)c3)S2(=O)=O)cc1	-19.9%	.	?	-21.4%	.	0.0%
COC(=O)c1sc2ccccc2c1S(=O)(=O)N1CCN(c2ccc(C(C)=O)cc2)CC1	-20.3%	.	16.4µM*	?	.	-26.1%
COc1ccc(Cc2nc3ccc(C(=O)NCCc4ccc(Cl)cc4)cc3o2)cc1	-1.0%	.	-28.7%	?	.	0.7%
CCOc1ccccc1N1CC(C(=O)Nc2ccccc2CC)CC1=O (stereo not given)	-21.7%	1.5%	16.7%	9.7%	5.5	3.5%
Cc1nc2c(OCc3cccc(Cl)c3)cccn2c1N(C)Cc1cccs1	11.2µM*	.	20.6µM*	16.4µM*	-19.6	?
CCOc1ccccc1C(=O)Nc1cc(-c2nc3cccnc3s2)ccc1C	-1.4%	.	8.2µM*	5.17µM*	.	.
COCC(C)(C)COS(N)(=O)=O	-1.0%	0.2%	2.2%	11.7%	18.8	-7.8%
CCCCN(C)CCNC(=O)c1ccc(Cn2c(=S)[nH]c3ccc(Br)cc3c2=O)cc1	-38.9%	-2.1%	25.9µM*	?	0.0	11.2µM*
Cc1cc(Cl)ccc1NC(=S)NCc1ccccc1Cl	-16.3%	1.0%	?	25.9µM*	-5.5	?
CCc1cccc(N(C(=O)c2csnn2)C(C(=O)NC(C)(C)C)c2ccccn2)c1 (stereo not given)	-0.1%	1.1%	-2.6%	4.8%	-55.9*	-9.2%
O=C(CSc1nc(-c2ccccc2)c(-c2ccccc2)[nH]1)NCCN1C(=O)CSC1=O	-1.8%	-6.0%	13µM*	14.6µM*	4.0	?
Cc1ccc(C)c(NC(=O)CN(C)C(=O)Cn2c(=O)oc3ccccc32)c1	2.0%	4.7%	3.2%	1.5%	14.3	5.9%
Cc1ccc(NC(=O)C2(C)CCN2C(=O)CCC2CCCC2)cc1C (stereo not given)	-15.2%	.	?	?	0.0	4.4%
CC(=O)Nc1ccc(S(=O)(=O)Nc2cccc(-c3csc(C)n3)c2)cc1	-23.2%	-0.4%	20.6µM*	?	38.5	-1.2%
CCc1cc2c(Nc3ccc(O)cc3)nc(C)nc2s1	-22.7%	-2.6%	-26.7%	-20.3%	15.0	-7.1%

From PubChem BioAssay
